Data published in PubChem BioAssay.
Activity calls are given as the source filed them.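 The calls were made as follows, unless noted: active = viability loss from added drug above about 55%, and viability with drug at most 40%, in both replicates (limit read from the data, passing the limit was not always enough); inconclusive = both conditions met in only one replicate; inactive = neither replicate meets both conditions.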

Assay: H69AR cell proliferation blockers – human, duplicate replicates, primary screen (AID 580;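 active = viability at or under a set limit in both replicates, limit being median viability minus 3 SD, cut at about 48% in these data, passing the limit was not always enough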;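 also: 100% = mean luminescence of untreated wells and 0% = no signal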)
Conditions: H69AR lung tumor cells viability, ATP luminescence, 72 h; at 10 µM; hits give low values
In the case of CCCCC(=O)NCCc1cc2c(C)ccc(C)c2[nH]c1=O, the viability was 85.1% (inactive).
With CN1CCN(C2=C(Cl)C(=O)N(c3cccc(Cl)c3)C2=O)CC1 the viability was 85% (inactive).
With Cc1ccc(Cn2c(=O)c3ccccc3n3c(CCC(=O)O)nnc23)cc1 the viability was 98.9% (inactive).
With COc1cc(/C=N/n2cnnc2)ccc1OCC(=O)N1CCOCC1 the viability was 93% (inactive).
With CCC(C)C(=O)Nc1nc2c(s1)C(=O)CC(C)(C)C2 (stereo not given) the viability was 89.5% (inactive).
With O=C(C(Cc1ccccc1)n1cccc1)N1CCCCCC1 (stereo not given) the viability was 95.6% (inactive).
For Cc1ccc(NC(=O)c2cc(-c3ccc(C)o3)nc3ccccc23)nc1, the viability was 4.86% (active).
With Cc1cccc(-n2ncc3c(NCCCn4ccnc4)ncnc32)c1 the viability was 88.6% (inactive).
For Cc1ccc(CNC(=O)C2CCCN(S(=O)(=O)c3cnc[nH]3)C2)cc1 (stereo not given), the viability was 106% (inactive).
In the case of CCCN1CCN(CCCNC(=O)Cn2ncc3c4ccccc4n(C)c3c2=O)CC1, the viability was 102% (inactive).
For CN(C)c1cc(NC(=O)CN2CCOCC2)c2ccccc2n1, the viability was 85.8% (inactive).
For CN(C)S(=O)(=O)c1ccc2c(c1)c(=O)c(C(=O)NCCCN1CCCCCC1)cn2C, the viability was 102% (inactive).
For CC(C)c1ccc(C(O)c2cnc(C(C)C)n2C)cc1 (stereo not given), the viability was 88.1% (inactive).
For CCN(CC)C(=O)c1ccc(CS(=O)(=O)c2ccc(OC)cc2)o1, the viability was 87.8% (inactive).
In the case of COc1ccc2c(c1)CCc1cc(C(=O)N3CCN(c4ccc(N5CCOCC5)nn4)CC3)sc1-2, the viability was 63.7% (inactive).
For COc1ccc(-c2[nH]c(-c3cccc(OC)c3)nc2SCC(=O)NCc2ccco2)cc1, the viability was 71% (inactive).
In the case of CCSc1nnc(N2C(=O)CC(c3ccsc3)C3=C2CC(C)(C)CC3=O)s1 (stereo not given), the viability was 89% (inactive).
In the case of CC1=C(C(=O)Nc2cccnc2)C(c2ccc(C(C)C)cc2)n2ncnc2N1 (stereo not given), the viability was 97.8% (inactive).
In the case of CCCCN=CC1=C(O)C(C(=O)OC)C(C)(C)CC1=O (stereo not given), the viability was 91.4% (inactive).
For O=C1c2ccccc2C(Nc2cccnc2)N1Cc1ccccc1Cl (stereo not given), the viability was 86.3% (inactive).
With CC(=O)NC(CCS(C)(=O)=O)C(=O)Nc1cccc(C)c1 (stereo not given) the viability was 94.1% (inactive).
In the case of Cc1ccc(N2CCN(S(=O)(=O)N(C)C)CC2)c(C)c1, the viability was 83.5% (inactive).
For CCOc1ccc(NC(=O)CCN2CCN(c3ccccc3)CC2)cc1, the viability was 82.5% (inactive).
In the case of CCOC(=O)C1=C(C)Nc2nnnn2C1c1ccc(OC)c(Br)c1 (stereo not given), the viability was 93.3% (inactive).
In the case of CC(C)c1nnc(NC(=O)Cc2cccs2)s1, the viability was 96.7% (inactive).
With Cc1ccnc(NC(=O)C2CCC(CNc3c(N4CCCC4)c(=O)c3=O)CC2)c1 (stereo not given) the viability was 90.2% (inactive).
With CCN(CCCNS(=O)(=O)c1ccc2c(c1)oc(=O)n2C)c1cccc(C)c1 the viability was 90.1% (inactive).
With O=C(NCC1CCCO1)C1CCN(S(=O)(=O)c2cccc3cccnc23)CC1 (stereo not given) the viability was 101% (inactive).
In the case of CCn1c(C(=O)N2CCC(C(=O)N3CCN(c4ccccn4)CC3)CC2)cc2sccc21, the viability was 87.1% (inactive).
In the case of O=C(O)COc1ccc(S(=O)(=O)NCCc2ccccc2)cc1, the viability was 106% (inactive).
For CCOC(=O)N1CCN(C(=O)c2ccc(CS(=O)(=O)c3c(Cl)cccc3Cl)o2)CC1, the viability was 96.5% (inactive).
For CNC(=O)c1ccsc1NC(=O)c1ccccc1, the viability was 80.8% (inactive).
With CSc1nc2ccccc2c(=O)n1N the viability was 97.5% (inactive).
For CCN1CCN(C(c2cccs2)C(C)NC(=O)c2ccccc2)CC1 (stereo not given), the viability was 87.3% (inactive).
In the case of CC(Sc1nc(-c2ccccc2)cc(C(F)(F)F)n1)C(=O)N1CCCC1 (stereo not given), the viability was 88.8% (inactive).
In the case of CCOc1cccc(-c2nnc3n2N=C(c2cc(OC)ccc2OC)CS3)c1, the viability was 13.5% (active).
For COc1cc(NC(=O)C2CCCN2S(=O)(=O)c2cccc3cccnc23)cc(OC)c1OC (stereo not given), the viability was 82.2% (inactive).
In the case of CCOC(=O)c1ccc(-n2c(C)nc3c(cnn3-c3ccccc3C)c2=O)cc1, the viability was 98.1% (inactive).
For O=C(Nc1c(C(=O)NCc2ccco2)cnn1-c1ccccc1)c1ccc(F)cc1, the viability was 96.9% (inactive).
With O=C(NCCC1=CCCCC1)C1CCN(S(=O)(=O)c2cccc3cccnc23)CC1 the viability was 97% (inactive).

Assay: MRP1 drug-resistance reversers in H69AR cells – cell-based, doxorubicin co-treatment, pilot screen (AID 601)
Conditions: H69AR cells + 2 uM doxorubicin, CellTiter-Glo, 72 h; at 10 µM; hits give high values
In the case of CCCCC(=O)NCCc1cc2c(C)ccc(C)c2[nH]c1=O, the differential viability (reversal) was 1.76% (inactive).
In the case of CN1CCN(C2=C(Cl)C(=O)N(c3cccc(Cl)c3)C2=O)CC1, the differential viability (reversal) was 4.44% (inactive).
For Cc1ccc(Cn2c(=O)c3ccccc3n3c(CCC(=O)O)nnc23)cc1, the differential viability (reversal) was 7.02% (inactive).
For COc1cc(/C=N/n2cnnc2)ccc1OCC(=O)N1CCOCC1, the differential viability (reversal) was -6.64% (inactive).
With CCC(C)C(=O)Nc1nc2c(s1)C(=O)CC(C)(C)C2 (stereo not given) the differential viability (reversal) was 1.27% (inactive).
For O=C(C(Cc1ccccc1)n1cccc1)N1CCCCCC1 (stereo not given), the differential viability (reversal) was 11.2% (inactive).
With Cc1ccc(NC(=O)c2cc(-c3ccc(C)o3)nc3ccccc23)nc1 the differential viability (reversal) was -0.595% (inactive).
In the case of Cc1cccc(-n2ncc3c(NCCCn4ccnc4)ncnc32)c1, the differential viability (reversal) was 3.66% (inactive).
In the case of Cc1ccc(CNC(=O)C2CCCN(S(=O)(=O)c3cnc[nH]3)C2)cc1 (stereo not given), the differential viability (reversal) was 13.9% (inactive).
For CCCN1CCN(CCCNC(=O)Cn2ncc3c4ccccc4n(C)c3c2=O)CC1, the differential viability (reversal) was 5.29% (inactive).
For CN(C)c1cc(NC(=O)CN2CCOCC2)c2ccccc2n1, the differential viability (reversal) was 0.73% (inactive).
In the case of CN(C)S(=O)(=O)c1ccc2c(c1)c(=O)c(C(=O)NCCCN1CCCCCC1)cn2C, the differential viability (reversal) was -4.19% (inactive).
In the case of CC(C)c1ccc(C(O)c2cnc(C(C)C)n2C)cc1 (stereo not given), the differential viability (reversal) was 6.51% (inactive).
With CCN(CC)C(=O)c1ccc(CS(=O)(=O)c2ccc(OC)cc2)o1 the differential viability (reversal) was -0.895% (inactive).
In the case of COc1ccc2c(c1)CCc1cc(C(=O)N3CCN(c4ccc(N5CCOCC5)nn4)CC3)sc1-2, the differential viability (reversal) was -11.4% (inactive).
In the case of COc1ccc(-c2[nH]c(-c3cccc(OC)c3)nc2SCC(=O)NCc2ccco2)cc1, the differential viability (reversal) was -2.42% (inactive).
With CCSc1nnc(N2C(=O)CC(c3ccsc3)C3=C2CC(C)(C)CC3=O)s1 (stereo not given) the differential viability (reversal) was -15% (inactive).
In the case of CC1=C(C(=O)Nc2cccnc2)C(c2ccc(C(C)C)cc2)n2ncnc2N1 (stereo not given), the differential viability (reversal) was 26.7% (inactive).
For CCCCN=CC1=C(O)C(C(=O)OC)C(C)(C)CC1=O (stereo not given), the differential viability (reversal) was 4.54% (inactive).
With O=C1c2ccccc2C(Nc2cccnc2)N1Cc1ccccc1Cl (stereo not given) the differential viability (reversal) was -16% (inactive).
In the case of CC(=O)NC(CCS(C)(=O)=O)C(=O)Nc1cccc(C)c1 (stereo not given), the differential viability (reversal) was 1.42% (inactive).
In the case of Cc1ccc(N2CCN(S(=O)(=O)N(C)C)CC2)c(C)c1, the differential viability (reversal) was -9.57% (inactive).
In the case of CCOc1ccc(NC(=O)CCN2CCN(c3ccccc3)CC2)cc1, the differential viability (reversal) was 4% (inactive).
With CCOC(=O)C1=C(C)Nc2nnnn2C1c1ccc(OC)c(Br)c1 (stereo not given) the differential viability (reversal) was -4.47% (inactive).
In the case of CC(C)c1nnc(NC(=O)Cc2cccs2)s1, the differential viability (reversal) was 6.08% (inactive).
In the case of Cc1ccnc(NC(=O)C2CCC(CNc3c(N4CCCC4)c(=O)c3=O)CC2)c1 (stereo not given), the differential viability (reversal) was 1.23% (inactive).
In the case of CCN(CCCNS(=O)(=O)c1ccc2c(c1)oc(=O)n2C)c1cccc(C)c1, the differential viability (reversal) was 5.6% (inactive).
For O=C(NCC1CCCO1)C1CCN(S(=O)(=O)c2cccc3cccnc23)CC1 (stereo not given), the differential viability (reversal) was 7.45% (inactive).
For CCn1c(C(=O)N2CCC(C(=O)N3CCN(c4ccccn4)CC3)CC2)cc2sccc21, the differential viability (reversal) was 32.9% (inactive).
For O=C(O)COc1ccc(S(=O)(=O)NCCc2ccccc2)cc1, the differential viability (reversal) was 27.5% (inactive).
In the case of CCOC(=O)N1CCN(C(=O)c2ccc(CS(=O)(=O)c3c(Cl)cccc3Cl)o2)CC1, the differential viability (reversal) was -4.92% (inactive).
For CNC(=O)c1ccsc1NC(=O)c1ccccc1, the differential viability (reversal) was -3.68% (inactive).
With CSc1nc2ccccc2c(=O)n1N the differential viability (reversal) was 4.46% (inactive).
With CCN1CCN(C(c2cccs2)C(C)NC(=O)c2ccccc2)CC1 (stereo not given) the differential viability (reversal) was 6.01% (inactive).
For CC(Sc1nc(-c2ccccc2)cc(C(F)(F)F)n1)C(=O)N1CCCC1 (stereo not given), the differential viability (reversal) was -8.49% (inactive).
For CCOc1cccc(-c2nnc3n2N=C(c2cc(OC)ccc2OC)CS3)c1, the differential viability (reversal) was -60.8% (inactive).
With COc1cc(NC(=O)C2CCCN2S(=O)(=O)c2cccc3cccnc23)cc(OC)c1OC (stereo not given) the differential viability (reversal) was -6.16% (inactive).
For CCOC(=O)c1ccc(-n2c(C)nc3c(cnn3-c3ccccc3C)c2=O)cc1, the differential viability (reversal) was -3.79% (inactive).
With O=C(Nc1c(C(=O)NCc2ccco2)cnn1-c1ccccc1)c1ccc(F)cc1 the differential viability (reversal) was 4.25% (inactive).
In the case of O=C(NCCC1=CCCCC1)C1CCN(S(=O)(=O)c2cccc3cccnc23)CC1, the differential viability (reversal) was -1.27% (inactive).
